Rows were chosen to be rich in hits. Some 3.2% of all compounds tested hit in one or more screens of this group.
MEKK2 mut-MEK5 = MEK5 binding signal on mutant MEKK2 PB1, primary screen, biochemical, multiplex bead flow cytometry, Alexa488-MEK5; percent response, % at 10 µM; Alexa488-MEK5 binding to MEKK2 mutant; AID 1530, 2009; 290,000 compounds, 0.35% hits; in the data active = percent response above about 24%, passing the limit was not always enough
MEKK3 PB1 HTS = modulators of MEKK3-MEK5 PB1 binding, primary screen, biochemical, wildtype MEKK3, multiplex bead flow cytometry, Alexa488-MEK5 | bead-based flow cytometry, Alexa488-MEK5 binding to MEKK3; actives lie on both sides; 0 = blocked by unlabeled MEK5, 100 = vehicle | binding response (% of control), % at 10 µM | 290,000 compounds, 1.4% hits | AID 1529, 2009;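 active = binding response more than 3 SD above or below the average of its plate-row segment, actives on both sides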;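 also: Alexa488 bead fluorescence after subtracting the streptavidin-only scavenger bead signal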
CendR NRP1 mod = modulators of CendR peptide binding to NRP-1, primary screen, biochemical, fluorescence polarization, uHTS | FAM-RPARPAR peptide binding to NRP-1 | inhibition, % at 25 µM | 360,000 compounds, 0.85% hits | AID 602438, 2012;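 active = inhibition or corrected inhibition above about 18%, plus a signal ratio from 0.5 to 1.5, limit read from the data, passing the limit was not always enough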
Target sequence (O14786 whole entry, looked up): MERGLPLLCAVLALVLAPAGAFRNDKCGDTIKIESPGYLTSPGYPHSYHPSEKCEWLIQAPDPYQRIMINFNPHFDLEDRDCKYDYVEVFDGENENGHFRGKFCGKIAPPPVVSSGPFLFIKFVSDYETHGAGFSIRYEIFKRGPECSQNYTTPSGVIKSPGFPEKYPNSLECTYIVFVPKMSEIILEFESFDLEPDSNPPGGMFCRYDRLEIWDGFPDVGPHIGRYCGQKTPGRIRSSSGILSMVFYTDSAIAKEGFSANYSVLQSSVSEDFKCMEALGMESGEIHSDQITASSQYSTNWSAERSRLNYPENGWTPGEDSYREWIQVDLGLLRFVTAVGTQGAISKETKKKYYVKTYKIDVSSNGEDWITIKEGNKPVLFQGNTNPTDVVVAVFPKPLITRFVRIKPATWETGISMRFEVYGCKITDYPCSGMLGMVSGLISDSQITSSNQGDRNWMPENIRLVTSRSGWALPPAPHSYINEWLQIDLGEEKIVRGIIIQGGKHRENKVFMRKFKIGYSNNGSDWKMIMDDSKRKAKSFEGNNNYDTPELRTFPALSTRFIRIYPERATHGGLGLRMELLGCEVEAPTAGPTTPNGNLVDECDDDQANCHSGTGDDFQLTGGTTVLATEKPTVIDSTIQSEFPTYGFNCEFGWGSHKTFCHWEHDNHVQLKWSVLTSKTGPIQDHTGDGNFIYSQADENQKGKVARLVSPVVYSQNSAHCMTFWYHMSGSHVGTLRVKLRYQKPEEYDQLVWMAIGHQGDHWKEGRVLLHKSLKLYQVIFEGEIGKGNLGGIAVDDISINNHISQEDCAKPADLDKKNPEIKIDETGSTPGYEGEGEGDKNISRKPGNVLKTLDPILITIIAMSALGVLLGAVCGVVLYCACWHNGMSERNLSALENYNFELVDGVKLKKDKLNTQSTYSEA
MEKK2wt PB1 HTS = modulators of MEK5 binding to wildtype MEKK2, primary screen, biochemical, multiplex bead flow cytometry, Alexa488-MEK5 | Mitogen-activated protein kinase kinase kinase 2 (Homo sapiens), Q9Y2U5 | Alexa488-MEK5 binding to MEKK2 WT; actives lie on both sides | binding response (% of control), % at 10 µM | 290,000 compounds, 1.1% hits; in the data active = binding response below about 67% or above about 130%
SKN-1 inh = suppressors of acrylamide-induced Pgst-4::GFP reporter in worms, primary screen, SKN-1 inhibitor project, whole organism, uHTS, GFP/RFP fluorescence ratio, strain VP596. inhibition, % at 21.8 µM. C. elegans VP596 Pgst-4::GFP/RFP ratio, 24 h. 360,000 compounds, 0.49% hits;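 active = interference check ratio from 0.5 to 1.5 plus GFP to RFP signal ratio inhibition reaching or exceeding a fixed threshold, cut at about 30% in these data, passing the limit was not always enough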
A number is an active result; . = inactive; / = not tested or not shown.

SMILES	MEKK2 mut-MEK5	MEKK3 PB1 HTS	CendR NRP1 mod	MEKK2wt PB1 HTS	SKN-1 inh
OC(c1cc(Cl)cc(Cl)c1)c1ncc(-c2cccc(F)c2)[nH]1 (stereo not drawn)	/	/	.	/	.
Nc1cc(=O)[nH]c(SCC(=O)Nc2ccc(S(=O)(=O)N3CCOCC3)cc2)n1	.	.	.	.	35
Cc1cccc(-n2ncc3c2CCCC3NC(=O)CCN2CCCO2)c1C (stereo not drawn)	.	.	.	.	.
CCOc1cc(NC(=S)NC)c(OCC)cc1NC(=O)c1ccc(OC)cc1	.	.	21	.	.
CC1CCN(C(=O)c2nc[nH]c2C(=O)N2CCC(C)CC2)CC1	/	/	36	/	.
Cc1nn(C)c(C(=O)NCc2ccc(Cl)cc2)c1Cl	.	.	.	.	.
COc1cccc(C(=O)NC2CCN(CC(=O)NCc3ccccc3OC)CC2)c1	.	.	34	.	.
COC(=O)C[C@H]1CC[C@@H](NS(=O)(=O)c2ccc(C)cc2)[C@@H](CO)O1	/	/	.	/	.
CCCC(=O)N1CCN(c2ccc(NC(=O)c3cc4ccccc4o3)cc2)CC1	.	.	.	.	48
CCn1c2ccccc2c2cc([N+](=O)[O-])ccc21	.	.	29	.	.
O=C1NC(c2ccccc2)N=C2Oc3ccccc3C=C12 (stereo not drawn)	/	/	.	/	.
O=C(CC(=O)c1ccccc1)Nc1ccc([N+](=O)[O-])cc1	/	/	25.4	/	.
CC(=O)C[C@H]1SC[C@@H](C(C)C)N1S(=O)(=O)c1ccc(C)cc1	/	/	.	/	.
Cc1ccc(S(=O)(=O)N2CCN(C(=O)c3cc4c(C)nn(-c5ccccc5C)c4s3)CC2)cc1	.	.	.	.	.
Cc1ccc(N=C/C(C(=O)C(F)(F)F)=C(\O)c2ccco2)cc1Cl	.	.	.	.	57
O=C(CSc1nnc(CNc2ccc(Cl)cc2)n1Cc1ccccc1)NCc1ccco1	.	.	.	.	.
Nn1c(COc2ccccc2F)nnc1SCC(=O)NC1CCCCC1	/	/	.	/	.
Cc1cc(C(=O)N[C@@H](c2ccccc2)[C@]2(C)C[C@H]2[C@@H](C)C(=O)Nc2ccc3ccccc3c2)no1	.	.	21.7	.	.
CN(C)CCCNS(=O)(=O)c1ccc(N2CCC(c3ccc(Cl)cc3)=N2)cc1	.	.	/	162	/
CC(NC(=O)[C@H](C)NC(=O)N1CCn2c1nc1ccccc12)c1ccccc1 (stereo partly drawn)	.	.	24	.	.
COc1ccc(CCNC(=O)C2CCC(C(C)(C)C)CC2)cc1OC (stereo not drawn)	.	.	34.0	.	.
Cc1cc(C(=O)N/N=C/C=C/c2ccc3c(c2)OCO3)n[nH]1	.	.	26.9	.	.
Fc1ccc(-c2csc(N3CCSCC3)n2)cc1	.	.	.	.	41
CN(C(=O)COC(=O)c1ccccc1SCC(=O)N1CCCC1)C1CCS(=O)(=O)C1 (stereo not drawn)	.	.	20	.	.
O=C1Nc2cc(C(=O)NCCCN3CCCC3)ccc2S/C1=C/c1ccccc1F	.	.	.	138.0	.
SMILES	MEKK2 mut-MEK5	MEKK3 PB1 HTS	CendR NRP1 mod	MEKK2wt PB1 HTS	SKN-1 inh
CCOC(=O)c1cccc(C2=CC(=O)CC(C)(C)C2)c1	/	/	.	/	.
O=C(CCN1CCN(c2ccccc2)CC1)NNC(=O)Cc1c(F)cccc1Cl	/	/	.	/	.
O=C(CSc1cccc2cccnc12)N/N=C/c1ccc(F)cc1	.	.	36	.	.
Cc1ccc(OCCC(=O)OCC(=O)c2c(N)n(CC(C)C)c(=O)n(C)c2=O)cc1	/	/	17.4	/	.
CCOc1ccc(C(=O)Nc2nnc(SCC(=O)NCC3CCCO3)s2)cc1OCC (stereo not drawn)	.	.	21	.	.
c1ccc(CSc2nnc(-c3cccs3)o2)cc1	.	.	.	.	61
C[C@H]1CN([C@@H](C)CO)C(=O)CCCn2nncc2CO[C@H]1CN(C)C(=O)C1CCCCC1	/	/	.	/	.
C=CCn1nc(-c2ccccc2)cc1C(=O)OCC	.	.	27.7	.	.
O=C(c1ccccc1)C1C(c2ccccc2)C1[N+](=O)[O-] (stereo not drawn)	.	.	.	.	.
COc1ccc(-n2c(C)nc3cc(C(=O)NCc4ccco4)ccc32)cc1	.	.	.	.	41
O=C(Nc1ccc(N2CCCCC2)cc1)c1ccc2ccccc2n1	.	.	.	.	68.8
O=C(Nc1cccc(C(F)(F)F)c1)OCCN1CCN(Cc2ccccc2)CCC1=O	.	.	23	.	.
COC(=O)C1=C(CS(=O)(=O)c2cc(OC)ccc2OC)NC(=O)NC1c1ccc(O)c(OC)c1 (stereo not drawn)	.	.	20	.	.
COc1ccc(-n2ncc3c(N4CCC(C)CC4)ncnc32)cc1	.	.	.	.	.
Cn1c(N/N=C/c2ccccc2)nc2sc3c(c2c1=O)CCC3	.	.	.	.	48
O=C(CC[C@H]1O[C@@H](n2ccc(=O)[nH]c2=O)[C@H](O)[C@@H]1O)NCC1CCCO1 (stereo partly drawn)	/	/	.	/	.
COc1cc2c(cc1OC)C(=O)CCS2	.	.	31.3	.	.
O=C1Nc2cc(C(=O)NCCN3CCCCCC3)ccc2S/C1=C/c1ccccc1F	/	/	.	/	.
CC(OC(=O)c1cccc(S(=O)(=O)Nc2cccc(C(F)(F)F)c2)c1)C(=O)Nc1ccc2c(c1)OCCO2 (stereo not drawn)	.	.	31	.	.
COc1ccc(OC)c(CCNC(=O)CCc2cn(C)c3ccccc23)c1	.	.	.	.	.
COCCN(Cc1ccc(OC)cc1)c1c(C)nc2ccc(C(=O)NCCc3c[nH]c4ccccc34)cn12	/	/	.	/	.
COc1ccc(-c2cn(CCC(=O)O)c(-c3ccc(Cl)nc3)n2)cc1	/	/	.	/	.
C[C@@]12C(=O)N(Cc3ccc(-c4ccccc4)cc3)CC(=O)N1[C@H](/C=C/c1ccccc1)[C@@H]1C(=O)N(c3ccccc3)C(=O)[C@@H]12	.	.	.	.	39
Nc1cc(S(=O)(=O)N2CCCCC2)ccc1Oc1ccc(Cl)cc1	.	.	.	.	.
O=C(COC(=O)c1cccc(S(=O)(=O)N2CCOCC2)c1)Nc1ncc(C(F)(F)F)cc1Cl	.	.	.	.	41.9
COc1ccccc1N(CC(=O)N1CCc2ccccc2C1)S(C)(=O)=O	.	.	24.8	.	.
Cc1c(OCc2ccccc2)c(=O)ccn1Cc1ccccc1	.	.	.	.	.
Cc1ccc2nc(-c3ccco3)c(CC(C)(C)C)n2c1	/	/	.	/	.
Cn1cc(Cl)c(-c2n[nH]c(=S)n2-c2ccc(F)cc2)n1	.	.	.	.	.

Source: PubChem BioAssay (several laboratories)
